A selection: hits, their analogues and other compounds. The true share with any hit is near 2.9%.
N-glyco inh – increase of ERlucT glycosylation luciferase signal, primary screen, N-linked glycosylation inhibitor project, D54 ERlucT cells, luminescence, set 2. D54 ERlucT glycosylation luciferase reporter, 24 h; percent of 100 nM tunicamycin response. reporter increase, % at 12.5 µM. actives 0.23% (n = 360,000). AID 588692, 2011;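 active = mean luciferase reporter signal, scaled so untreated is 0 and the glycosylation-blocking control 100, at or above a set limit in every replicate; inconclusive = mean reaches the limit but not every replicate does; inactive = mean below the limit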;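 note: luciferase carries N-glycosylation sites so blocking glycosylation raises the light; 0% = median of neutral control wells and 100% = median of 100 nM tunicamycin wells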
PvdQ acylase – P. aeruginosa PvdQ acylase inhibitors, primary screen, biochemical, fluorescence, plate reader and imaging, single point. PvdQ acylase [Pseudomonas aeruginosa LESB58]. purified PvdQ acylase. inhibition, % at 10 µM. actives 0.063% (n = 340,000). AID 488965, 2010; in the data active = inhibition above about 30%, passing the limit was not always enough; inconclusive = no clear call, values can overlap the other calls;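 note: 0% = vehicle neutral wells and 100% = reference inhibitor wells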
MITF TRPM1 HTS – activators of MITF-driven TRPM1 promoter reporter, primary screen, cell-based, SK-MEL-5, luciferase, single point. SK-MEL-5 TRPM1-promoter luciferase, 24 h; % of positive control, neutral wells = 0. activation, % at 12.5 µM. actives 0.75% (n = 300,000);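 active = mean activation of at least 80% with every replicate also reaching 80%; inconclusive = mean reaches 80% but some replicate falls short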;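 note: 0% = neutral control wells and 100% = parthenolide positive control wells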
Wnt act – Wnt/beta-catenin pathway activators, primary screen, cell-based, plate reader, single point | Wnt/beta-catenin reporter cell assay, activator | activation, % at 9.35 µM | actives 1.2% (n = 300,000); in the data active = activation above about 30%, passing the limit was not always enough; inconclusive = no clear call, values can overlap the other calls;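 note: 0% = neutral control wells and 100% = positive control wells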
esBAF inh – Bmi1 luciferase reporter increase in mESCs, primary screen, esBAF inhibitor project, mouse ES cells, Bmi1 luciferase knock-in, single point; 24 h; 100% = twice the neutral-well signal; reporter increase, % at 12.5 µM; actives 2% (n = 350,000); AID 602393, 2012; in the data active = activation above about 40%; inconclusive = no clear call, values can overlap the other calls;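 note: 0% = median of the plate's neutral control wells and 100% = double that signal; a rise in the Bmi1 reporter signal indicates esBAF inhibition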
Vif imaging – HIV Vif self-association inhibitors, primary screen, imaging, HEK293T, single point; inhibition, % at 7.49 µM; AID 602346, 2012; HEK293T cells, Vif self-association by quenched fluorescence, 24 h; actives 0.35% (n = 340,000); in the data active = inhibition above about 50%, passing the limit was not always enough; inconclusive = no clear call, values can overlap the other calls; inactive = below about 31%
Ring1 derepress – Ring1 mRNA increase in mouse ESCs, confirmation, esBAF inhibitor project, cell-based, mouse ESC, RT-qPCR, cherry-pick. shares compounds with esBAF inh. mouse ESC E14, Ring1 mRNA RT-qPCR fold change. fold change at 33 µM. 550 tested, under 10 active;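 active = Ring1 gene expression raised more than 2-fold over untreated cells in both replicates at either tested dose; inconclusive = only one replicate above 2-fold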;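 note: Ring1 transcript normalised to actin housekeeping signal by TaqMan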
Fgf4 repress – Fgf4 mRNA decrease in mouse ESCs, confirmation, esBAF inhibitor project, cell-based, mouse ESC, RT-qPCR, cherry-pick | shares compounds with esBAF inh | mouse ESC E14, Fgf4 mRNA qPCR fold change; active compounds read low | Fgf4 expression fold change at 33 µM | actives 4% (n = 550) | AID 743177, 2013;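 active = Fgf4 expression under 0.8 fold of control in both repeat measurements at one or both tested doses; inconclusive = under 0.8 fold in just a single repeat measurement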;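 note: Fgf4 transcript normalised to actin in duplex TaqMan qPCR; cells exposed to compound for 24 h before lysis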
Bmi1 derepress – esBAF inhibition via Bmi1 de-repression, confirmation, cell-based, RT-qPCR, mouse ESC, single point, cherry-pick; fold change at 33 µM; mouse ESE14 ES cells, Bmi1 mRNA qPCR fold; active compounds read high; 550 tested, under 10 active; shares compounds with esBAF inh;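 active = Bmi1 expression fold change above 6 at either tested concentration, seen in replicate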;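 note: higher fold means more Bmi1 de-repression and stronger esBAF inhibition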
A549 cytotox – A549 cell cytotoxicity, cytotoxicity control, plate reader, single point, cherry-pick; shares compounds with esBAF inh; cell viability change % (negative = cytotoxic), % at 25 µM, hits read low; 550 tested, under 10 active; AID 743188, 2013; call rule not given here
HepG2 cytotox SP – HepG2 cell cytotoxicity, cytotoxicity control, plate reader, single point, cherry-pick; actives 4% (n = 550); shares compounds with esBAF inh; AID 743189, 2013; active compounds read low; activity change, negative = inhibition, % at 25 µM; in the data active = activity change below about -50%
HEK293 cytotox SP – HEK293 cell cytotoxicity, cytotoxicity control, plate reader, single point, cherry-pick; activity change, negative = inhibition, % at 25 µM, hits read low; actives 3% (n = 550); shares compounds with esBAF inh; AID 743190, 2013; in the data active = activity change below about -38%, passing the limit was not always enough
The depositor's hits bear a star; ? = inconclusive; nt = no result shown.

SMILES	N-glyco inh	PvdQ acylase	MITF TRPM1 HTS	Wnt act	esBAF inh	Vif imaging	Ring1 derepress	Fgf4 repress	Bmi1 derepress	A549 cytotox	HepG2 cytotox SP	HEK293 cytotox SP
Cc1cc(C(=O)Cn2cnc3ccccc3c2=O)c(C)n1C1CC1	-1	3	53	20	65*	0	1.3	0.92	1.3	-2	-22	1
O=C(NCCCc1ccccc1)c1cccc(NC(=O)c2ccccc2)c1	-1	-19	4	-1	7	-1	nt	nt	nt	nt	nt	nt
N#CC(c1ccccc1O)N1N=C(c2ccccc2)CC1c1ccccc1 (stereo not given)	3	1	29	29	58*	-2	1.1	0.95	1.3	-3	7	-4
CCNC(=O)Nc1ccc2c(c1)C(=O)N(C)[C@H]1CC[C@@H](CC(=O)Nc3ccccc3)O[C@H]1CO2	nt	nt	nt	nt	-3	nt	nt	nt	nt	nt	nt	nt
COc1ccc(NC(=O)c2csc3c2CCCC3)cc1	-8	-4	58	24	69*	nt	0.94	0.97	1.5	-8	-51*	-21
COc1cccc(CN(C)C(=O)c2ccc(COc3ccc(Cl)cc3)cc2)c1OC	0	-10	?	11	59*	-5	1.2	0.86	1.8	-7	-32	-1
CCC(=O)c1ccc(N2CCCCCC2)c(F)c1	-1	-4	54	nt	74*	-4	1.1	1.1	1.3	-17	20	-15
C[C@H](CO)N1C[C@H](C)[C@H](CN(C)Cc2ccc(-c3ccccc3)cc2)Oc2ccc(N(C)C)cc2C1=O	nt	nt	nt	nt	-2	nt	nt	nt	nt	nt	nt	nt
Cc1ccc(CCNC(=O)C2CC(c3ccccc3[N+](=O)[O-])=NO2)cc1 (stereo not given)	2	2	-5	0	-1	-9	nt	nt	nt	nt	nt	nt
CS(=O)(=O)Nc1ccc2c(c1)[C@H]1C[C@@H](CC(=O)NCc3ccccc3F)O[C@H](CO)[C@H]1O2	nt	nt	nt	nt	-3	nt	nt	nt	nt	nt	nt	nt
Cc1ccccc1NC(=O)c1ccc2c(c1)N(C)CCS2	-1	-5	nt	23	80*	10	1.1	0.99	1.5	-10	-5	-7
Cc1cc(C)c2nc(-c3ccccc3)ccc2c1	-2	nt	nt	14	63*	nt	0.93	?	1.6	-13	-17	-9
CCN(C(=O)c1cccs1)c1nnc(-c2ccncc2)s1	-1	2	18	18	58*	nt	1.2	0.97	0.9	-4	-24	-9
Cc1ccnc(NC(=O)CCCc2ccccc2)c1	2	1	45	nt	65*	29	1.1	0.98	1.5	1	-1	1
C[C@@H]1CCCCO[C@@H](CN(C)C(=O)c2ccncc2)[C@@H](C)CN([C@H](C)CO)C(=O)c2cc(NS(=O)(=O)c3cn(C)cn3)ccc2O1	nt	nt	nt	nt	-2	nt	nt	nt	nt	nt	nt	nt
CO[C@H]1CN(C)C(=O)c2cc(NS(=O)(=O)c3cccc(C)c3)ccc2OC[C@@H](C)NC[C@H]1C	nt	nt	nt	nt	-2	nt	nt	nt	nt	nt	nt	nt
Fc1ccc(Nc2nnc(-c3ccncc3)s2)cc1Cl	0	nt	nt	1	67*	-15	1.2	0.88	1.6	-6	-25	-2
CCOC(=O)c1ccc(NC(=O)c2cccc(C)c2[N+](=O)[O-])cc1	-2	6	-5	28	nt	3	nt	nt	nt	nt	nt	nt
Cc1cc(F)ccc1NC(=O)Nc1ccc2c(c1)OCO2	7	-9	15	6	16	2	nt	nt	nt	nt	nt	nt
COc1ccc(NC(=S)Nc2ccc3nc(C)c(C)nc3c2)cc1	-1	-9	nt	8	3	-9	nt	nt	nt	nt	nt	nt
O=C(N[C@@H]1CC[C@@H](CCNS(=O)(=O)c2ccccc2)O[C@H]1CO)c1cccc(F)c1	nt	nt	nt	nt	-6	nt	nt	nt	nt	nt	nt	nt
O=c1c2ccccc2nc(SCc2cn3ccsc3n2)n1-c1ccccc1	4	-11	-3	-1	12	-3	nt	nt	nt	nt	nt	nt
CCC(=O)c1ccc(N2CCCC2)c(F)c1	0	-6	nt	nt	57*	11	1.1	0.91	1.4	-4	-21	-11
O=C(CC(=O)c1ccccc1)Nc1ccccc1	0	2	nt	34*	76*	-3	1.2	0.91	1.4	-2	-19	-3
O=[N+]([O-])c1ccc(S(=O)(=O)NN=Cc2ccc3c(c2)OCO3)cc1	1	8	2	-2	0	1	nt	nt	nt	nt	nt	nt
SMILES	N-glyco inh	PvdQ acylase	MITF TRPM1 HTS	Wnt act	esBAF inh	Vif imaging	Ring1 derepress	Fgf4 repress	Bmi1 derepress	A549 cytotox	HepG2 cytotox SP	HEK293 cytotox SP
C[C@@H]1CN([C@@H](C)CO)S(=O)(=O)c2ccc(C#CC3CCCC3)cc2O[C@H]1CN(C)C	nt	nt	nt	nt	-2	nt	nt	nt	nt	nt	nt	nt
O=C(c1cc2c(s1)-c1ccccc1OC2)N1CCCC1	-2	-32	34	55*	76*	1	1.1	0.97	2	-6	21	-26
O=C1NCCC/C1=N/Nc1cc(F)ccc1F	2	-3	57	-2	60*	4	0.82	0.88	1.3	-12	-55*	-21
Cc1ccccc1N1CC(C(=O)NC2CCCC2)CC1=O (stereo not given)	2	-9	2	-1	-7	33	nt	nt	nt	nt	nt	nt
O=C1CSC(=S)N1N=Cc1cccc(OCc2ccccc2)c1	1	nt	nt	-3	27	5	nt	nt	nt	nt	nt	nt
CCc1sc(C(=O)Nc2ccc3nc(C)sc3c2)cc1C	-1	-9	90*	13	80*	-3	1.1	0.61*	1.5	-5	15	-5
C[C@H]1CN([C@@H](C)CO)C(=O)c2cc(NC(=O)CCC(F)(F)F)ccc2O[C@@H]1CN(C)Cc1ccc(Cl)c(Cl)c1	nt	nt	nt	nt	-1	nt	nt	nt	nt	nt	nt	nt

Screens from PubChem BioAssay.
